# Assay results as given in PubChem BioAssay AID651784 (National Center for Advancing Translational Sciences (NCATS), 2012).
# Inconclusive results are not listed. The source made the active and inactive calls. Calls come from the whole dose curve; as a rule, active = well fitted inhibition curve with a large enough effect; inconclusive = small, poorly fitted or top-dose-only effect; inactive = no such curve, though single readings can be large or run the other way.
# Assay: Acumen qHTS Assay for Inhibitors of the mTORC1 Signaling Pathway in MEF (Tsc2-/-, p53-/-) Cells: Hit Validation;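 note: phospho-rpS6 Ser235/236 immunofluorescence normalized to propidium iodide cell count; nearly all actives have a fitted effect of over 65% in size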;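 for activity change, negative = inhibition: cells exposed to compound for 24 hours; plate controls were DMSO for no effect and 7.5 nM rapamycin control for full effect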
# Conditions: Acumen imaging; activity change, negative = inhibition: at 37.3 µM (top of the series)
# Potency is the fitted concentration of half-maximal effect.
SMILES,Potency,"activity change, negative = inhibition [%]"
CCS(=O)(=O)c1oc(-c2ccc(F)cc2)nc1S(=O)(=O)c1ccc(Br)cc1,4.14 µM (active),
Cc1ccc(-c2csc(-c3cc4c([nH]c3=O)CC(c3ccccc3)CC4=O)n2)cc1 (stereo unspecified),0.927 µM (active),
CCCCN(C)CCNC(=O)c1cc2c(=O)n(C)c3ccccc3c2n1C,,-0.172
CCCS(=O)(=O)c1ncc(Cl)c(C(=O)Nc2c(C(=O)Nc3ccccc3)oc3ccccc23)n1,0.585 µM (active),
COc1ccc2c(CNCCc3cccs3)c(C(=O)O)n(Cc3ccc(F)cc3Cl)c2c1,,-51.9
CCc1cnc2c(c1SCC(=O)NCc1ccc(F)cc1)c(=O)n(C)c(=O)n2C,,5.42
CC1=C(C(=O)OC2CCCC2)C(c2ccccc2Cl)CC(=O)N1 (stereo unspecified),,-10.6
Cc1ccc(C)c(N2CCN(CCCNC(=O)c3nnc(Cc4ccc(F)cc4Cl)o3)CC2)c1,10.4 µM (active),
O=C(Nc1ccc2oc(-c3cc(Br)ccc3Cl)nc2c1)c1cc2ccccc2o1,,-105
COc1ccc(CCNC(=O)c2ccc3c(c2)N(Cc2ccccc2)CCS3)cc1OC,5.21 µM (active),
Cc1cccc(NC(=O)c2nc(S(C)(=O)=O)ncc2Cl)c1,2.07 µM (active),
CC(C)CCNC(=O)Nc1ccc2c(c1)N(C)C(=O)c1ccccc1S2,,-8.55
CCN(CC)CCn1c(=N)n(CCOc2ccccc2Cl)c2ccccc21,,-149
COc1ccc2c(c1)CC(C(=O)Nc1cc(Cl)ccc1C)CO2 (stereo unspecified),,-12.5
CCN1C(=O)c2ccccc2Sc2ccc(NC(=O)Cc3ccc(OC)cc3)cc21,4.14 µM (active),
Cc1ccc(C(=O)/C=C/c2cn(CC(O)CN3CCCCCC3)c3ccccc23)cc1 (stereo unspecified),18.5 µM (active),
